Molecules are shown by their SMILES. Compounds without any hit were thinned out: in the full panel of roughly 83,000, 20% have a hit.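 Single-dose data. Exposure time 48 hours. Values below 10 considered active.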 Calls of active or inactive are those of the source.

The test has as its system T-47D breast. The test can be described thus: NCI-60 one-dose screen, 48 h (100 = growth as untreated, 0 = no growth, -100 = all killed). The settings on record: 10 µM unless noted.
Consider `O=C(/C=C/c1cn(-c2ccccc2)nc1-c1ccc(Cl)cc1)c1cc2ccccc2oc1=O`, for which the growth is 44.1% (inactive).

For the compound `CCN1C(=O)N(CC)C2SC(N/N=C/c3ccc(OC)cc3)=NC21` (stereo not drawn), the growth was 80.9% (inactive). The same measure for `O=C(O)c1ccc(-n2cc(CNc3ccc(F)cc3)c(-c3ccc(C(F)(F)F)cc3)n2)cc1`: 78.2% (inactive); for `COc1cc(/C=C/C(=O)c2ccc(NC(=O)COc3cccc4cccnc34)cc2)cc(OC)c1OC`: 90.2% (inactive).

`COc1cc(CNC(=O)Cc2ccccc2[N+](=O)[O-])ccc1OCC(=O)NO`: the growth is 103% (inactive). For `Oc1ccc(CSc2nnc(-c3cnccn3)o2)c2cccnc12` the value was 18.5% (inactive); for `O=C(NCCCNc1cc(-c2cn(-c3ccccc3)nc2-c2cccc(O)c2)ccn1)Nc1ccc(F)cc1`, 11.3% (inactive).

Regarding `COc1ccc(-c2nn(-c3ccccc3)cc2/C=C/C(=O)c2ccc(NC(=O)CCCCCCC(=O)NO)cc2)cc1`, the growth was 103% (inactive). `O=C1[C@H]2Cc3c([nH]c4ccccc34)[C@@H](c3c(Cl)cccc3Cl)N2C(=O)CN1C1CCN(Cc2ccccc2)CC1`: the growth is 102% (inactive). The same measure for `COc1cccc(/C=C/C(=O)c2ccc(NC(=O)COc3cccc4cccnc34)cc2)c1`: 82.9% (inactive). On to `CCCC(=O)NC(c1cccnc1)c1cc(Cl)c2cccnc2c1O` (stereo not drawn), for which the growth is 27.7% (inactive).

Take `C/C(=N/Nc1nc(N/N=C(/C)c2ccc([N+](=O)[O-])cc2)nc(N2CCOCC2)n1)c1ccc([N+](=O)[O-])cc1`: the growth is 54.9% (inactive). Turning to `Oc1ccc(CSc2nnc(-c3cnccn3)n2-c2ccccc2)c2cccnc12`, the growth is 7.38% (active). Regarding `CCOC(=O)C1=C(C)Nc2nc3ccccc3n2C1c1ccccc1` (stereo not drawn), the growth is 95.5% (inactive).

Turning to `Oc1ccc(CSc2nnc(-c3ccc(Br)cc3)o2)c2cccnc12`, the growth is 28.5% (inactive).

`CNC(=O)c1cc(N2CCc3cc(NC(=O)Nc4ccc(Cl)c(Cl)c4)ccc32)ccn1`: the growth was 63.4% (inactive). Take `COc1cc2cc(Oc3ccc(NC(=O)Nc4cc(C(F)(F)F)cc(C(F)(F)F)c4)cc3)c(C)nc2cc1OCCN(C)C`: the growth is 106% (inactive). As to `Cc1cc(O)c(=O)cc2c1C[C@H]1CC(C)(C)/C=C/C[C@]3(C)Oc4cc(=O)c(O)cc(C)c4C[C@H]3C[C@H](O)[C@@]1(C)O2`, the growth was -2.55% (active). Turning to `COc1ccc(-c2nnc(SCc3ccc(O)c4ncccc34)n2-c2ccccc2)cc1`, the growth is 18.9% (inactive). On to `O=C(CCCCCCN1CC(=O)N2[C@@H](c3ccc(Cl)c(F)c3)c3[nH]c4ccccc4c3C[C@H]2C1=O)NO`, for which the growth was 75.6% (inactive). For `Oc1ccc(CSc2nnc(-c3ccccc3)n2-c2ccccc2)c2cccnc12` the value was 10.1% (inactive); for `Cc1ccc(NC(=O)c2ccc(CN3CCN(C)CC3)c(C(F)(F)F)c2)cc1Oc1ccc(-c2[nH]nc3ncnc(N)c23)cc1`, 101% (inactive); for `CC(c1ccccc1)N1C(=O)/C(=C/c2csc(C#N)n2)SC1=S` (stereo not drawn), 69.2% (inactive). The same measure for `O=C(COc1ccc(C2SCC(=O)N2c2ccc(F)cc2)cc1)c1ccccc1` (stereo not drawn): 89.8% (inactive); for `COc1ccc(-c2nnc(SCc3ccc(O)c4ncccc34)o2)cc1`: 27% (inactive). For `O=c1[nH]c(CNc2ccc(NCc3c(-c4ccccc4)no[n+]3[O-])cc2)nc2c1cnn2-c1ccccc1`, the growth was 42.5% (inactive). In the case of `COc1ccc(N)cc1C(=O)Nc1cccc(-c2cc(=O)c3c(OC)c(OC)c(OC)cc3o2)c1`, the growth was 41.7% (inactive). On to `CCCC(=O)NC(c1cccnc1)c1cc(C(C)=O)c2cccnc2c1O` (stereo not drawn), for which the growth is 41.7% (inactive).

(Values after PubChem BioAssay (NCI).)
